TIM10 inh = TIM10 yeast growth inhibition; S. cerevisiae TIM10 strain growth, BacTiter-Glo luminescence, 24 h; inhibition, % at 10 µM; actives 1.4% (n = 330,000); AID 463195;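 active = inhibition of 40% or more at the single tested concentration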;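 note: wild-type TIM10 isogenic control strain grown at permissive 25 °C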
NALP1 inh = inhibitors of NALP1 inflammasome in yeast. S. cerevisiae NALP1/ASC/caspase-1 growth, X-gal OD620, 72 h. actives 0.61% (n = 280,000). inhibition, % at 10 µM. AID 2071; in the data active = inhibition mostly above about 24%, no sharp cut-off; inactive = mostly below about 32%
tim23-1 inh = growth inhibitors of tim23-1 mutant yeast. S. cerevisiae tim23-1 growth, BacTiter-Glo luminescence, 24 h. inhibition, % at 20 µM. AID 463212. actives 1.3% (n = 330,000);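 active = growth inhibition of the mutant yeast at or above 50%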;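 note: temperature-sensitive mutant grown at 25 °C; plate controls were DMSO-treated mutant yeast for no effect and medium wells lacking yeast for full effect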
V-ATPase pHluor = yeast V-ATPase proton transport regulation by pHLuorin; actives 0.37% (n = 350,000); response, % at 10 µM; S. cerevisiae, pHLuorin cytosolic pH fluorescence; AID 504577; in the data active = response mostly above about 7.3%, no sharp cut-off; inactive = mostly below about 5.4%; note: actives read high
tim10-1 inh = growth inhibitors of tim10-1 mutant yeast; inhibition, % at 20 µM; S. cerevisiae tim10-1 ts strain growth, BacTiter-Glo, 24 h; actives 2.2% (n = 330,000);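 active = inhibition of at least 40%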;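 note: mutant grown at 25 °C; 0% = DMSO wells with yeast and 100% = wells holding no yeast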
NLRP3 yeast inh = blocks the NALP3 inflammasome reconstituted in yeast | Yeast reconstituted NLRP3/ASC/caspase-1, beta-gal luminescence, 24 h | inhibition, % at 10 µM | actives 0.39% (n = 330,000) | AID 2825;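 active = inhibition of 50% or more; inactive = inhibition below 50%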;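 note: plate controls were induced DMSO wells for no effect and uninduced yeast grown without galactose for full effect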
tim10-1 confirm = confirmation of tim10-1 mutant yeast growth inhibitors. S. cerevisiae tim10-1 ts strain growth, BacTiter-Glo, 24 h. actives 56% (n = 7,400). AID 463213. inhibition, % at 20 µM. shares compounds with tim10-1 inh;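 active = inhibition of yeast growth at or above a set limit in either of two repeat tests at 20 µM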;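 note: tim10-1 mutant grown at permissive 25 °C to find synthetic lethal compounds; 0% = DMSO yeast wells and 100% = medium wells without yeast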
TIM10 conf = TIM10 yeast growth inhibition, confirmed. actives 63% (n = 4,600). S. cerevisiae tim10 strain growth, BacTiter-Glo luminescence, 24 h. AID 463215. inhibition, % at 10 µM. shares compounds with TIM10 inh;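 active = inhibition of yeast growth at or above a set limit in either of two replicates at 10 µM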;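 note: this counterscreen used the strain with wild-type TIM10; 0% = yeast with DMSO and 100% = medium wells lacking yeast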
tim23-1 conf = confirmation of tim23-1 mutant yeast growth inhibitors; S. cerevisiae tim23-1 growth, BacTiter-Glo luminescence, 24 h; actives 83% (n = 4,400); shares compounds with tim23-1 inh; inhibition, % at 20 µM;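 active = inhibition above about 39% in either of two replicate wells at 20 µM, limit read from the data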;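 note: temperature-sensitive tim23-1 mutant grown at 25 °C; 0% = DMSO wells with yeast and 100% = medium wells without yeast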
Numbers without * were called inactive; . = not tested or not shown. This is a sample that favours compounds with a hit; in the whole collection about 4.2% have one here.

SMILES	TIM10 inh	NALP1 inh	tim23-1 inh	V-ATPase pHluor	tim10-1 inh	NLRP3 yeast inh	tim10-1 confirm	TIM10 conf	tim23-1 conf
CCOc1ccc2nc(SCC(=O)NCC3CCCO3)c(C#N)cc2c1 (stereo not drawn)	2	13	15	2	20	36	.	.	.
COc1ccc(/C=C(/C(=O)c2ccc(Cl)cc2Cl)n2cncn2)cc1	77*	-11	76*	-2	64*	28	70*	78*	49*
N/C(Cc1ccc(Cl)cc1Cl)=N\OC(=O)Cc1ccccc1	86*	34	75*	-2	52*	17	23	88*	61*
CC1CCN(C2=NC(=O)/C(=C/c3ccccc3F)S2)CC1	13	9	52*	-1	46*	15	35*	.	53*
COc1ccc(NC(=O)CC2C(=O)N(C)C(=S)N2CCc2ccc(F)cc2)cc1 (stereo not drawn)	7	19	15	-3	14	8	.	.	.
C/C(=N\NC(=S)Nc1cccc(C)c1)c1cccc(N)c1	24	11	37	-1	37	9	.	.	.
C[C@@H](NC(=O)c1nc[nH]c1C(=O)N(C)Cc1ccccc1)c1ccccc1	6	.	3	0	3	21	.	.	.
NNC(=O)c1[nH]c2ccc(Cl)cc2c1-c1ccccc1	19	-8	61*	4	51*	22	52*	.	42*
O=C1/C(=C/c2ccncc2)SC(=S)N1N1CCOCC1	58*	.	69*	3	56*	30	50*	55*	48*
C/C(=N\NC(=S)Nc1cccc(C)c1)c1ccccc1	60*	8	51*	5	51*	42	50*	-23	52*
COc1cccc(-c2nn(C)c3sc(C(=O)N4CCOCC4)cc23)c1	3	46	15	-2	24	1	.	.	.
CC(C)(C)C(=O)OC/C(N)=N/OC(=O)c1ccc(Cl)c(Cl)c1	77*	0	84*	0	63*	14	42*	86*	69*
COc1ccc(CNc2ncnc3cc(Cl)ccc23)cc1OC	.	-4	.	-2	.	.	.	.	.
Cc1ccnc(NC(=O)c2ccc([N+](=O)[O-])o2)c1	55*	14	61*	10	64*	-5	59*	3	76*
NN(CCO)C(=S)Nc1ccc(Cl)cc1	-4	6	16	1	5	0	.	.	.
CCc1nc2sc3ccccc3c(=O)c2c(=O)n1Cc1ccco1	34	7	53*	5	69*	24	61*	.	62*
Cc1ccc(NCc2ccccc2O)cc1C	-9	5	-4	3	-6	-3	.	.	.
CCc1nc2ccccc2c2nc3ccccc3n12	44*	19	51*	-3	59*	11	46*	22	48*
CN(C)c1oc(/C=C/c2cccs2)nc1S(=O)(=O)c1ccccc1	-21	11	20	-1	14	22	.	.	.
Cc1ccc(-n2ncc3c2CCCC3NC(=O)c2csnn2)cc1C (stereo not drawn)	26	-4	52*	1	59*	24	41*	.	43*
Cc1cccc(-n2c(C)c(C)c3c(N)ncnc32)c1	0	-2	26	-2	10	7	.	.	.
O=C(NC1CCCCCC1)c1c(O)c2cccc3c2n(c1=O)CCC3	.	-14	.	.	.	.	.	.	.
N/C(=N\OC(=O)c1ccc(Cl)cc1Cl)c1ccccc1	87*	8	82*	-1	62*	18	55*	84*	78*
O=C(Nc1ccc(N2CCCC2)c(Cl)c1)c1ccc([N+](=O)[O-])o1	.	8	.	4	.	.	.	.	.

Screening results (PubChem)
